Assay outcomes: PubChem BioAssay, several laboratories
SKKanGAS inh: inhibitors of SKKanGAS S. pyogenes growth in kanamycin (SK-promoter or general growth effect); BacTiter-Glo, 6 h; inhibition, % at 7.5 µM; actives 1.3% (n = 300,000);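 active = mean replicate score, as percent of positive control median, at least 50; inconclusive = mean below 50 but one replicate at or above 50; inactive = mean and every replicate below 50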;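 note: strain carries kanamycin resistance gene driven by streptokinase promoter and grows in 40 µg/ml kanamycin; loss of luminescence reflects streptokinase promoter inhibition or plain growth inhibition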
NALP3 yeast inh: inhibitors of NALP3 inflammasome in yeast; Yeast reconstituted NLRP3/ASC/caspase-1, beta-gal luminescence, 24 h; inhibition, % at 10 µM; actives 0.39% (n = 330,000);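 active = inhibition of 50% or more; inactive = inhibition below 50%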
tim10-1 inh: tim10-1 yeast growth inhibition. S. cerevisiae tim10-1 ts strain growth, BacTiter-Glo, 24 h. inhibition, % at 20 µM. actives 2.2% (n = 330,000). AID 463190;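 active = inhibition of at least 40%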;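 note: mutant grown at 25 °C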
TIM10 inh: TIM10 yeast growth inhibition; AID 463195; actives 1.4% (n = 330,000); S. cerevisiae TIM10 strain growth, BacTiter-Glo luminescence, 24 h; inhibition, % at 10 µM;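 active = inhibition of 40% or more at the single tested concentration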;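 note: wild-type TIM10 isogenic control strain grown at permissive 25 °C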
NALP1 yeast inh: blocks the NALP1 inflammasome reconstituted in yeast; S. cerevisiae NALP1/ASC/caspase-1 growth, X-gal OD620, 72 h; inhibition, % at 10 µM; actives 0.61% (n = 280,000); in the data active = inhibition mostly above about 24%, no sharp cut-off; inactive = mostly below about 32%
tim23-1 inh: inhibits growth of tim23-1 mutant yeast. S. cerevisiae tim23-1 growth, BacTiter-Glo luminescence, 24 h. inhibition, % at 20 µM. actives 1.3% (n = 330,000);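 active = growth inhibition of the mutant yeast at or above 50%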;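 note: temperature-sensitive mutant grown at 25 °C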
NALP3 yeast conf: confirmation of NALP3 inhibitors in yeast | actives 81% (n = 1,300) | shares compounds with NALP3 yeast inh | inhibition, % at 10 µM | yeast expressing human NALP3, luminescence; in the data active = inhibition above about 48%
Casp1-ASC yeast: active in yeast caspase-1-ASC counter-screen for NALP3 inhibitors; AID 488784; shares compounds with NALP3 yeast inh; inhibition, % at 10 µM; actives 66% (n = 1,000); yeast expressing Caspase-1-ASC, luminescence counter screen
NALP3 retest: yeast NALP3 inhibition, confirmed on retest; shares compounds with NALP3 yeast inh; yeast expressing human NALP3, luminescence read-out; inhibition, % at 10 µM; actives 53% (n = 1,000); AID 488794
tim10-1 conf: confirmation of tim10-1 mutant yeast growth inhibitors; inhibition, % at 20 µM; AID 463213; actives 56% (n = 7,400); shares compounds with tim10-1 inh; S. cerevisiae tim10-1 ts strain growth, BacTiter-Glo, 24 h;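 active = inhibition of yeast growth at or above a set limit in either of two repeat tests at 20 µM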;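 note: tim10-1 mutant grown at permissive 25 °C to find synthetic lethal compounds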
TIM10 conf: TIM10 yeast growth inhibition, confirmed. inhibition, % at 10 µM. AID 463215. S. cerevisiae tim10 strain growth, BacTiter-Glo luminescence, 24 h. actives 63% (n = 4,600). shares compounds with TIM10 inh;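 active = inhibition of yeast growth at or above a set limit in either of two replicates at 10 µM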; note: this counterscreen used the strain with wild-type TIM10
Large screens that a line does not name were inactive (follow-up assays come after a bar, where shown). Shown are actives, neighbours in structure and some others; about 4.9% of the full set was active somewhere. Cut-off read from the data, not from the text of the source, unless noted: active = inhibition above about 50%; inactive = the rest.

O=C(CSc1nnc(NC(=O)c2c(F)cccc2F)s1)NCc1ccccc1	none
Cc1ccc2nc(NS(=O)(=O)c3cn(C)nc3C)sc2c1	none
COc1ccccc1C(=O)NNC(=O)c1cccc(C)c1	none
Cc1cc(NC(=O)COc2ccc(C(C)(C)C)cc2)no1	none
O=C(Nc1cccc(S(=O)(=O)N2CCCCC2)c1)c1ccc2ccccc2n1	tim10-1 inh 44, TIM10 inh 41 | NALP3 yeast conf inactive | tim10-1 conf inactive | TIM10 conf inactive
CC(NC(=O)c1ccccc1Cl)C(=O)OCc1cn2cc(Cl)ccc2n1 (stereo unspecified)	none (no result: SKKanGAS inh, NALP1 yeast inh)
COc1cccc2[nH]c(C(=O)NCC3CCCO3)cc12 (stereo unspecified)	none
CCc1ccccc1NC(=O)N1CCCc2ccccc21	none
CCCCCCCCCCCCCCCC[n+]1ccc(C(N)=O)cc1	NALP3 yeast inh 53, TIM10 inh 48, NALP1 yeast inh 96 (no result: SKKanGAS inh) | NALP3 yeast conf inactive | TIM10 conf inactive
O=c1c2sc(-c3ccccc3)cc2nc2n1CCC2	SKKanGAS inh inconclusive, NALP3 yeast inh 55, tim10-1 inh 64, TIM10 inh 78 | NALP3 yeast conf inactive | Casp1-ASC yeast inactive | NALP3 retest inactive | tim10-1 conf 65 | TIM10 conf 73
Cc1ccccc1-c1cc2c(nn1)-c1ccccc1C2=O	NALP3 yeast inh 61, TIM10 inh 44 | NALP3 yeast conf 55 | Casp1-ASC yeast inactive | NALP3 retest inactive | TIM10 conf 30
Cc1ccc(Nc2cc(C)c(O)c(C)c2)cc1	none
CCc1cc(C(=O)N2CCN(S(=O)(=O)c3ccc(Cl)cc3)CC2)sc1C	none (no result: SKKanGAS inh, NALP1 yeast inh)
O=C(CNc1ccccc1)N/N=C/c1ccc([N+](=O)[O-])o1	none
c1cncc(CNc2ncnc3ccc(-c4ccc5c(c4)OCCO5)cc23)c1	none (no result: SKKanGAS inh, NALP1 yeast inh)
O=C(NC(=S)Nc1cccc([N+](=O)[O-])c1)C1CCCC1	NALP3 yeast inh 54, tim10-1 inh 54, TIM10 inh 47 | NALP3 yeast conf 73 | Casp1-ASC yeast 60 | NALP3 retest 58 | tim10-1 conf 45 | TIM10 conf 52
Oc1c(/C=N/c2ccccn2)sc2ccccc12	NALP3 yeast inh 65, TIM10 inh 69 | NALP3 yeast conf 76 | Casp1-ASC yeast inactive | NALP3 retest 70 | TIM10 conf 62
COc1ccc2oc(C(=O)OCC(=O)NC3CCCCC3)c(C)c2c1	none (no result: NALP1 yeast inh)
C/C(CCC12CC3CC(CC(C3)C1)C2)=N\NC(N)=S	NALP3 yeast inh 58, tim10-1 inh 58 | NALP3 yeast conf 50 | Casp1-ASC yeast 70 | NALP3 retest inactive | tim10-1 conf inactive
COc1ccc2c(=O)c(-c3ccc(C)cc3)c(-c3ccccc3)oc2c1	none (no result: SKKanGAS inh, NALP3 yeast inh, NALP1 yeast inh)
C=C1/C(=C\C=C2/CCC[C@]3(C)[C@@H]([C@H](C)CCCC(C)(C)O)CC[C@@H]23)C[C@@H](O)C[C@@H]1O	NALP3 yeast inh 57, tim10-1 inh 48 | NALP3 yeast conf 58 | Casp1-ASC yeast 55 | NALP3 retest inactive | tim10-1 conf inactive
CCCc1nnc(NC(=O)CCC(=O)N2CCN(Cc3ccc(Cl)cc3)CC2)s1	none
CCOc1cccc(C(=O)NC(=S)Nc2cccnc2)c1	none
CN(C)/N=C/c1ccc(Sc2ccc([N+](=O)[O-])cc2[N+](=O)[O-])o1	NALP3 yeast inh 54, tim10-1 inh 43, TIM10 inh 40 | NALP3 yeast conf inactive | tim10-1 conf 44 | TIM10 conf 47
Cc1ccccc1C(=O)OCCN1CCOCC1	none
Cc1ccc(NC(=O)C(=O)Nc2ccc(C)cn2)nc1	none
CCn1c2ccccc2c2cc(/C=N/n3cn[nH]c3=S)ccc21	NALP3 yeast inh 68, tim10-1 inh 51, TIM10 inh 48 | NALP3 yeast conf 74 | Casp1-ASC yeast 82 | NALP3 retest 63 | tim10-1 conf 35 | TIM10 conf 49
O=C(Nc1cccc(Cl)c1)c1ccc2ncsc2c1	NALP3 yeast inh 67, TIM10 inh 50 | NALP3 yeast conf 86 | Casp1-ASC yeast 81 | NALP3 retest 76 | TIM10 conf 45
COc1ccc(-n2cnc3cc(NC(=O)c4ccco4)ccc32)cc1	NALP3 yeast inh 58, TIM10 inh 66 | NALP3 yeast conf 80 | Casp1-ASC yeast 62 | NALP3 retest 70 | TIM10 conf 54
O=c1c2c(nc3c(-c4ccccc4)c[nH]n13)CCC2	none
COc1ccc2cc3cc(C(=O)NCCN4CCN(c5ccccc5F)CC4)oc3nc2c1	NALP3 yeast inh 53, tim10-1 inh 71, TIM10 inh 79 | NALP3 yeast conf inactive | tim10-1 conf 63 | TIM10 conf inactive
CCCOc1ccc(C(=O)NNC(=S)NC(=O)c2cccs2)cc1	SKKanGAS inh 74, NALP3 yeast inh 56, tim10-1 inh 48 | NALP3 yeast conf 77 | Casp1-ASC yeast inactive | NALP3 retest 55 | tim10-1 conf inactive
CCCOc1ccc(Cl)cc1/C=C1/C(=O)ON=C1C	none
CCc1cc(=O)oc2cc(C)cc(OCC(=O)N3CCC(C(=O)O)CC3)c12	none
Nc1nc(-c2ccccc2)c(-c2ccc([N+](=O)[O-])cc2)s1	NALP3 yeast inh 95, tim10-1 inh 46 | NALP3 yeast conf 98 | Casp1-ASC yeast 98 | NALP3 retest 95 | tim10-1 conf inactive
CC(=O)Nc1ccc2c(COC(=O)[C@@H](NS(=O)(=O)c3ccc(C)cc3)C(C)C)cc(=O)oc2c1	none (no result: SKKanGAS inh, NALP1 yeast inh)
O=C(Nc1cccc(S(=O)(=O)N2CCCC2)c1)c1ccc2ccccc2n1	tim10-1 inh 47, TIM10 inh 43 | NALP3 yeast conf inactive | tim10-1 conf 36 | TIM10 conf 39
CCCCOc1ccc(CSCCNC(=S)Nc2ccccc2)cc1	NALP3 yeast inh 54, TIM10 inh 42 | NALP3 yeast conf 60 | Casp1-ASC yeast 62 | NALP3 retest inactive | TIM10 conf inactive
O=C(C1CCN(S(=O)(=O)c2cccc3nsnc23)CC1)N1CCn2c1nc1ccccc12	NALP3 yeast inh 74, tim10-1 inh 42 | NALP3 yeast conf 75 | Casp1-ASC yeast 66 | NALP3 retest 75 | tim10-1 conf inactive
